# Source: the supplement of paper PMC6992640
# Key:
# HCI01 = cells of a triple-negative basal-like breast cancer xenograft; test: cell viability of combination (% of vehicle); higher = less cytotoxic; conditions: 1 µM; 72 h; partner dose: 10 nM
# Method: (§1)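 PDX cells were treated for 72 h with each drug at 1 µM plus afatinib (10 nM; 1 µM for WHIM30). Luciferase viability is expressed as percent of vehicle.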
# WHIM2 = cells of a triple-negative basal-like breast cancer xenograft; test: as above; conditions: 1 µM; 72 h; partner dose: 10 nM
# Method: as §1
SMILES,cell viability of combination (HCI01),cell viability of combination (WHIM2)
CC(=O)c1cc2c(o1)C(=O)c1ccccc1C2=O [Napabucasin] + CN(C)C/C=C/C(=O)Nc1cc2c(Nc3ccc(F)c(Cl)c3)ncnc2cc1O[C@H]1CCOC1 [Afatinib],16.2,29.7
COc1cccc2c1C(=O)c1c(O)c3c(c(O)c1C2=O)CC(O)(C(=O)CO)CC3OC1CC(N)C(O)C(C)O1 (stereo not given) [Doxorubicin] + CN(C)C/C=C/C(=O)Nc1cc2c(Nc3ccc(F)c(Cl)c3)ncnc2cc1O[C@H]1CCOC1 [Afatinib],43.8,15.6
Clc1ccc(C(Cn2ccnc2)OCc2ccc(Sc3ccccc3)cc2)c(Cl)c1.O=[N+]([O-])O (stereo not given) [Fenticonazole Nitrate] + CN(C)C/C=C/C(=O)Nc1cc2c(Nc3ccc(F)c(Cl)c3)ncnc2cc1O[C@H]1CCOC1 [Afatinib],49.2,49.9
CN(C)CC=CC(=O)Nc1cc2c(Nc3ccc(F)c(Cl)c3)ncnc2cc1OC1CCOC1 (stereo not given) [Afatinib (BIBW2992)] + CN(C)C/C=C/C(=O)Nc1cc2c(Nc3ccc(F)c(Cl)c3)ncnc2cc1O[C@H]1CCOC1 [Afatinib],44.6,32.4
COC(=O)C1=C(C)NC(C)=C(C(=O)OCCN(C)Cc2ccccc2)C1c1cccc([N+](=O)[O-])c1.Cl (stereo not given) [Nicardipine HCl] + CN(C)C/C=C/C(=O)Nc1cc2c(Nc3ccc(F)c(Cl)c3)ncnc2cc1O[C@H]1CCOC1 [Afatinib],58.7,48
Cc1cc(-n2c(=O)[nH]c(=O)n(C)c2=O)ccc1Oc1ccc(SC(F)(F)F)cc1 [Toltrazuril] + CN(C)C/C=C/C(=O)Nc1cc2c(Nc3ccc(F)c(Cl)c3)ncnc2cc1O[C@H]1CCOC1 [Afatinib],58.1,48.4
CNC1CCC(c2ccc(Cl)c(Cl)c2)c2ccccc21.Cl (stereo not given) [Sertraline HCl] + CN(C)C/C=C/C(=O)Nc1cc2c(Nc3ccc(F)c(Cl)c3)ncnc2cc1O[C@H]1CCOC1 [Afatinib],53.4,49.2
CC1CC(=O)NN=C1c1ccc(NN=C(C#N)C#N)cc1 (stereo not given) [Levosimendan] + CN(C)C/C=C/C(=O)Nc1cc2c(Nc3ccc(F)c(Cl)c3)ncnc2cc1O[C@H]1CCOC1 [Afatinib],52.7,51.2
COc1ncc(-c2ccc3nccc(-c4ccnnc4)c3c2)cc1NS(=O)(=O)c1ccc(F)cc1F + CN(C)C/C=C/C(=O)Nc1cc2c(Nc3ccc(F)c(Cl)c3)ncnc2cc1O[C@H]1CCOC1 [Afatinib],28.7,15.7
CC(C)c1nc(CN(C)C(=O)NC(C(=O)NC(Cc2ccccc2)CC(O)C(Cc2ccccc2)NC(=O)OCc2cncs2)C(C)C)cs1 (stereo not given) [Ritonavir] + CN(C)C/C=C/C(=O)Nc1cc2c(Nc3ccc(F)c(Cl)c3)ncnc2cc1O[C@H]1CCOC1 [Afatinib],49.1,49
CC(C)(C)c1ccc(C(=O)CCCN2CCC(OC(c3ccccc3)c3ccccc3)CC2)cc1 [Ebastine] + CN(C)C/C=C/C(=O)Nc1cc2c(Nc3ccc(F)c(Cl)c3)ncnc2cc1O[C@H]1CCOC1 [Afatinib],48.2,50.3
CN1CCN(CCCN2c3ccccc3Sc3ccc(C(F)(F)F)cc32)CC1.Cl.Cl [Trifluoperazine 2HCl] + CN(C)C/C=C/C(=O)Nc1cc2c(Nc3ccc(F)c(Cl)c3)ncnc2cc1O[C@H]1CCOC1 [Afatinib],56.1,44
CNC(=O)c1cc(Oc2ccc(NC(=O)Nc3ccc(Cl)c(C(F)(F)F)c3)cc2)ccn1 [Sorafenib] + CN(C)C/C=C/C(=O)Nc1cc2c(Nc3ccc(F)c(Cl)c3)ncnc2cc1O[C@H]1CCOC1 [Afatinib],49.6,48.5
CC1=CC(=O)c2ccccc2C1=O [Menadione] + CN(C)C/C=C/C(=O)Nc1cc2c(Nc3ccc(F)c(Cl)c3)ncnc2cc1O[C@H]1CCOC1 [Afatinib],55.8,50.2
CCCCCOc1ccc(-c2ccc(-c3ccc(C(=O)N[C@H]4C[C@@H](O)[C@@H](O)NC(=O)[C@@H]5[C@@H](O)[C@@H](C)CN5C(=O)[C@H]([C@@H](C)O)NC(=O)[C@H]([C@H](O)[C@@H](O)c5ccc(O)cc5)NC(=O)[C@@H]5C[C@@H](O)CN5C(=O)[C@H]([C@@H](C)O)NC4=O)cc3)cc2)cc1 [Anidulafungin] + CN(C)C/C=C/C(=O)Nc1cc2c(Nc3ccc(F)c(Cl)c3)ncnc2cc1O[C@H]1CCOC1 [Afatinib],55.5,43
CCc1cnn2c(NCc3ccc[n+]([O-])c3)cc(N3CCCCC3CCO)nc12 (stereo not given) + CN(C)C/C=C/C(=O)Nc1cc2c(Nc3ccc(F)c(Cl)c3)ncnc2cc1O[C@H]1CCOC1 [Afatinib],25.6,16.4
COC(=O)C1=C(C)NC(C)=C(C(=O)OC2CCCN(Cc3ccccc3)C2)C1c1cccc([N+](=O)[O-])c1.Cl (stereo not given) [Benidipine HCl] + CN(C)C/C=C/C(=O)Nc1cc2c(Nc3ccc(F)c(Cl)c3)ncnc2cc1O[C@H]1CCOC1 [Afatinib],53.4,51.4
CC(NCCCc1cccc(C(F)(F)F)c1)c1cccc2ccccc12.Cl (stereo not given) [Cinacalcet HCl] + CN(C)C/C=C/C(=O)Nc1cc2c(Nc3ccc(F)c(Cl)c3)ncnc2cc1O[C@H]1CCOC1 [Afatinib],58.1,43.1
COc1cccc2c1C(=O)c1c(O)c3c(c(O)c1C2=O)CC(O)(C(=O)CO)CC3OC1CC(N)C(O)C(C)O1.Cl (stereo not given) [Epirubicin HCl] + CN(C)C/C=C/C(=O)Nc1cc2c(Nc3ccc(F)c(Cl)c3)ncnc2cc1O[C@H]1CCOC1 [Afatinib],58,10.2
Cc1c(Cl)cccc1Nc1ccccc1C(=O)O [Tolfenamic Acid] + CN(C)C/C=C/C(=O)Nc1cc2c(Nc3ccc(F)c(Cl)c3)ncnc2cc1O[C@H]1CCOC1 [Afatinib],57.3,51
CCN1CCN(Cc2ccc(Nc3ncc(F)c(-c4cc(F)c5nc(C)n(C(C)C)c5c4)n3)nc2)CC1.CS(=O)(=O)O + CN(C)C/C=C/C(=O)Nc1cc2c(Nc3ccc(F)c(Cl)c3)ncnc2cc1O[C@H]1CCOC1 [Afatinib],40.5,82.2
C[C@H]1O[C@@H](O[C@H]2[C@@H](O)C[C@H](O[C@H]3[C@@H](O)C[C@H](O[C@H]4CC[C@@]5(C)[C@H](CC[C@@H]6[C@@H]5C[C@@H](O)[C@]5(C)[C@@H](C7=CC(=O)OC7)CC[C@]65O)C4)O[C@@H]3C)O[C@@H]2C)C[C@H](O)[C@@H]1O [Digoxin] + CN(C)C/C=C/C(=O)Nc1cc2c(Nc3ccc(F)c(Cl)c3)ncnc2cc1O[C@H]1CCOC1 [Afatinib],27.8,61.3
Cl.O.O=C1Cc2cc(CCN3CCN(c4nsc5ccccc45)CC3)c(Cl)cc2N1 [Ziprasidone hydrochloride monohydrate] + CN(C)C/C=C/C(=O)Nc1cc2c(Nc3ccc(F)c(Cl)c3)ncnc2cc1O[C@H]1CCOC1 [Afatinib],46.7,45.2
Cl.OC(c1cc(C(F)(F)F)nc2c(C(F)(F)F)cccc12)C1CCCCN1 (stereo not given) [Mefloquine hydrochloride] + CN(C)C/C=C/C(=O)Nc1cc2c(Nc3ccc(F)c(Cl)c3)ncnc2cc1O[C@H]1CCOC1 [Afatinib],49.3,55.9
CN1CCN(CCOc2cc(OC3CCOCC3)c3c(Nc4c(Cl)ccc5c4OCO5)ncnc3c2)CC1 [Saracatinib (AZD0530)] + CN(C)C/C=C/C(=O)Nc1cc2c(Nc3ccc(F)c(Cl)c3)ncnc2cc1O[C@H]1CCOC1 [Afatinib],41.1,24.5
CO[C@@]12[C@H](COC(N)=O)C3=C(C(=O)C(C)=C(N)C3=O)N1C[C@@H]1N[C@@H]12 [Mitomycin C] + CN(C)C/C=C/C(=O)Nc1cc2c(Nc3ccc(F)c(Cl)c3)ncnc2cc1O[C@H]1CCOC1 [Afatinib],36,35.1
CN(C)CCOc1ccc(C(=C(CCCl)c2ccccc2)c2ccccc2)cc1.O=C(O)CC(O)(CC(=O)O)C(=O)O [Toremifene Citrate] + CN(C)C/C=C/C(=O)Nc1cc2c(Nc3ccc(F)c(Cl)c3)ncnc2cc1O[C@H]1CCOC1 [Afatinib],70.8,55.7
CC(C)C1=CC(=C2NNC(=O)N2c2ccc3c(ccn3C)c2)C(=O)C=C1O [Ganetespib (STA-9090)] + CN(C)C/C=C/C(=O)Nc1cc2c(Nc3ccc(F)c(Cl)c3)ncnc2cc1O[C@H]1CCOC1 [Afatinib],49.1,29.1
CC(C)CC(NC(=O)C(NC(=O)c1cccc(-c2ccccc2)n1)C(C)O)B(O)O (stereo not given) + CN(C)C/C=C/C(=O)Nc1cc2c(Nc3ccc(F)c(Cl)c3)ncnc2cc1O[C@H]1CCOC1 [Afatinib],34.1,97
O=C1C=CC=CC1=C1NC(=C2C=CC=CC2=O)N(c2ccc(C(=O)O)cc2)N1 [Deferasirox] + CN(C)C/C=C/C(=O)Nc1cc2c(Nc3ccc(F)c(Cl)c3)ncnc2cc1O[C@H]1CCOC1 [Afatinib],43.2,42.2
